IMPase Li inh: qHTS Assay for Identifying the Cell-Membrane Permeable IMPase Inhibitors: Potentiation with Lithium; 210,000 compounds, 0.35% hits; Potency, µM (titrated, usually from 59.4 µM), most hits filed as inhibitors; CHO-M1 cells, IP1 TR-FRET (IP-One), carbachol + lithium; AID 1457, 2008; active = well fitted curve in the direction sought with a large enough effect; inconclusive = small, poorly fitted or top-dose-only effect, or another doubt; inactive = no such curve, though single readings can be large; an effect the other way counts as inactive or inconclusive;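 note: IP1 builds up when IMPase is blocked and the TR-FRET signal falls; nearly all actives have a fitted effect of over 50% in size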
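Readout is a homogeneous TR-FRET IP1 immunoassay (Ex 320, Em 665 and 620), where raised cytosolic IP1 lowers signal. Cells were CHO-M1 treated 30 min at 37C with test compounds plus a little lithium; AC50 values came from Hill-equation fitting.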
ALDH1A1 block: qHTS Assay for Inhibitors of Aldehyde Dehydrogenase 1 (ALDH1A1); Purified ALDH1A1, NADH fluorescence, propionaldehyde substrate; Potency, µM (titrated, usually from 75.3 µM), actives largely listed as inhibitors; 220,000 compounds, 7.3% hits; Aldehyde dehydrogenase 1A1 (Homo sapiens), P00352
IMPase cell inh: qHTS Assay for Identifying the Cell-Membrane Permeable IMPase Inhibitors. Inositol monophosphatase 1 (Rattus norvegicus), P97697. CHO-M1 cells, IP1 accumulation, HTRF TR-FRET ratio. inhibition (IP1 accumulation), % at 46.1 µM. 120,000 tested, under 10 active; active = well fitted curve in the direction sought with a large enough effect in the signal ratio, not every such curve was filed as active; inconclusive = small, poorly fitted or top-dose-only effect, or a change in a side signal; inactive = no such curve, though single readings can be large or run the other way; the % refers to the signal ratio;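 note: cells stimulated with carbachol in lithium chloride buffer; higher means more IMPase inhibition seen as more IP1 and lower FRET ratio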
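Measured: the HTRF emission ratio (665/620 nm) plus the 620 nm donor channel, each fitted to the Hill equation to give AC50. Cells were CHO-M1 given compounds up to 46 uM and a 30 min carbachol stimulation at 37C.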
NPSR antag: qHTS Assay for Antagonists of the Neuropeptide S Receptor: cAMP Signal Transduction; Q6W5P4; CHO-NPSR cells, cAMP TR-FRET, antagonist mode; Potency, µM (titrated, usually from 38.3 µM), actives largely listed as inhibitors; 220,000 compounds, 1% hits; active = well fitted curve in the direction sought with a large enough effect; inconclusive = small, poorly fitted or top-dose-only effect, or another doubt; inactive = no such curve, though single readings can be large; an effect the other way counts as inactive or inconclusive; note: nearly all actives have a fitted effect of over 50% in size
Target sequence (Q6W5P4 whole entry, looked up): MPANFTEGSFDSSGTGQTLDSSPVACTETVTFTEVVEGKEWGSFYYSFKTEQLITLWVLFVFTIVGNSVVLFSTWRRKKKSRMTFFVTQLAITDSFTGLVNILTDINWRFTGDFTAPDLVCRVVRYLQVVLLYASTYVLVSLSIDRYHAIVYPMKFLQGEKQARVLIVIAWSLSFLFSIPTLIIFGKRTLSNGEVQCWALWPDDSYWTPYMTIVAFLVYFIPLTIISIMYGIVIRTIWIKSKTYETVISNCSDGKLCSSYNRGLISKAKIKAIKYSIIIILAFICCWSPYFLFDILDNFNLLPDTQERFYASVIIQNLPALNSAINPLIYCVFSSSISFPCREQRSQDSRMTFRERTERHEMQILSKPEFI
HPGD inh: qHTS Assay for Inhibitors of HPGD (15-Hydroxyprostaglandin Dehydrogenase); Potency, µM, usual class: inhibitors; 150,000 compounds, 4.3% hits; 15-hydroxyprostaglandin dehydrogenase [NAD(+)] (Homo sapiens), P15428; purified HPGD, NADH fluorescence kinetic, PGE2 substrate
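20 nM HPGD preincubated 15 min at room temperature with compound in 50 mM Tris-HCl pH 8, 0.01% Tween 20. Started with 1 mM NAD+ and 30 uM prostaglandin E2; NADH fluorescence (360/450 nm) read 5 times over 30-s intervals, last minus first.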
PNC inhibitor: High Content Assay for Compounds that inhibit the Assembly of the Perinucleolar Compartment. PC3M PTB-GFP, PNC prevalence imaging, 16 h; stronger effect = lower value. activity change (PNC), negative = inhibition, % at 10 µM. 140,000 compounds, 3.1% hits;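 active = readout at or below -70, meaning at least 70% loss of cells showing the perinucleolar compartment, a nuclear body marking cancer cells; inconclusive = readout between -30 and a set limit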
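Read-out is percentage of cells bearing a perinucleolar compartment, from automated 20x imaging of fixed, Hoechst-stained PC3M PTB-GFP cells. Cells were seeded 4 h, then exposed 16 h to compound (23 nl of library stock) in duplicate plates.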
Each line names hits and unclear results; the compound was inactive in the other large screens. A selection: hits, their analogues and other compounds. The true share with any hit is near 11%. Unless noted, calls come from the whole dose curve; as a rule, active = well fitted inhibition curve with a large enough effect (not every such curve was filed as active); inconclusive = small, poorly fitted or top-dose-only effect, or another doubt; inactive = no such curve, though single readings can be large or run the other way.

Cc1cc(-n2c(C)cc(C(=O)COc3ccc([N+](=O)[O-])cc3)c2C)no1	none (no result: IMPase cell inh, HPGD inh, PNC inhibitor)
CCOc1ccc(Cn2c3ccc(OC)cc3c3nc4ccccc4nc32)cc1	PNC inhibitor -89 (no result: IMPase cell inh)
O=C1c2ccccc2C(Cc2ccnc(F)c2)(Cc2ccnc(F)c2)c2ccccc21	none (no result: IMPase cell inh, NPSR antag, PNC inhibitor)
O=C(Nc1ncn[nH]1)c1cccc(S(=O)(=O)N2CCOCC2)c1	ALDH1A1 block inconclusive (no result: IMPase cell inh, HPGD inh, PNC inhibitor)
CC(=O)n1c(Cl)c(NC(=O)CCl)c2ccccc21	ALDH1A1 block 22µM, NPSR antag inconclusive
Cc1ccccc1CSCCNC(=O)c1ccccc1	ALDH1A1 block inconclusive, HPGD inh 31.6µM (no result: IMPase cell inh)
O=C(c1ccc(Nc2cccc(C(F)(F)F)c2)nc1)N1CCCC1	ALDH1A1 block inconclusive, HPGD inh inconclusive, PNC inhibitor inconclusive
Cc1ccc(C#N)cc1	ALDH1A1 block 31.6µM (no result: IMPase cell inh, NPSR antag, PNC inhibitor)
COC(=O)c1cc(C(=O)N2CCN(c3cccc(Cl)c3)CC2)cc([N+](=O)[O-])c1	none (no result: IMPase cell inh, HPGD inh, PNC inhibitor)
Cc1ccc(NC(=O)c2cncc(Br)c2)c(O)c1	none (no result: IMPase cell inh, HPGD inh, PNC inhibitor)
Cc1cc(-c2ccccc2)nc(N2CCN(c3ccccn3)CC2)n1	HPGD inh inconclusive, PNC inhibitor inconclusive
c1ccc(Cc2nn3c(-c4ccncc4)nnc3s2)cc1	ALDH1A1 block 22µM, HPGD inh 28µM
COc1cc(C(=S)N2CCCC2)cc(OC)c1O	HPGD inh 20µM, PNC inhibitor inconclusive
NNC(=O)c1cc2c(s1)CCCCCC2	ALDH1A1 block 0.35µM
COc1cc(OC)c(C(=O)NCCCN2CCOCC2)cc1OC	none (no result: IMPase cell inh, HPGD inh, PNC inhibitor)
Cn1c(CN2CCCC(C(=O)c3ccc4c(c3)OCO4)C2)nc2ccccc21 (stereo not drawn)	ALDH1A1 block 28µM (no result: IMPase cell inh, HPGD inh, PNC inhibitor)
Fc1ccc2nc(Nc3nc4cc5c(cc4s3)OCO5)sc2c1	ALDH1A1 block inconclusive, HPGD inh inconclusive, PNC inhibitor inconclusive (no result: IMPase cell inh)
CCN(CC)C(=O)C1CCCN(c2ccccc2[N+](=O)[O-])C1 (stereo not drawn)	ALDH1A1 block 13µM (no result: IMPase cell inh, HPGD inh, PNC inhibitor)
O=C(Cc1cccs1)N1CCCC(c2nc3c(nnn3Cc3cccc(Cl)c3)c(=O)[nH]2)C1 (stereo not drawn)	HPGD inh 6.3µM
COc1ccc(S(=O)(=O)/N=C2/NC(=O)/C(=C/c3ccco3)S2)cc1	ALDH1A1 block 22µM, HPGD inh inconclusive (no result: IMPase cell inh)
Fc1ccc(NC(=S)NNc2ncc(C(F)(F)F)cc2Cl)c(F)c1	ALDH1A1 block 4.47µM (no result: IMPase cell inh, HPGD inh, PNC inhibitor)
COc1ccc(-c2nc3ccccc3n2Cc2ccccc2)cc1	ALDH1A1 block inconclusive, IMPase cell inh inconclusive, NPSR antag inconclusive, HPGD inh inconclusive, PNC inhibitor inconclusive
Cc1cc(C)n(C(C[N+](=O)[O-])c2ccc(Cl)cc2)n1 (stereo not drawn)	ALDH1A1 block inconclusive, HPGD inh 7.9µM, PNC inhibitor inconclusive
CCn1c(/C(C#N)=N/O)nc2ccccc21	ALDH1A1 block 20µM, HPGD inh 35µM, PNC inhibitor inconclusive (no result: IMPase cell inh)
Cc1cc2cc(CNC(=O)NC3CCCCC3)ccc2[nH]1	HPGD inh inconclusive
O=C(CCNS(=O)(=O)c1cccc2nsnc12)Nc1ccc2c(c1)OCCO2	none
O=[N+]([O-])c1ccc(-c2nnc(-c3ccccc3)c(NCCCO)n2)cc1	ALDH1A1 block inconclusive, PNC inhibitor -85 (no result: IMPase cell inh)
CC(C(=O)O)N1C(=O)/C(=C/c2cccn2C)SC1=S (stereo not drawn)	PNC inhibitor inconclusive (no result: IMPase cell inh)
CCN=C(NC#N)SCc1c(F)cccc1Cl	ALDH1A1 block inconclusive, PNC inhibitor -109 (no result: IMPase cell inh)
Cc1cccc(CNc2ccnc(-c3ccc(C(=O)N(C)C)cc3)n2)c1	ALDH1A1 block inconclusive, HPGD inh 8.9µM (no result: IMPase cell inh, NPSR antag, PNC inhibitor)
CCOc1ccc(S(=O)(=O)N(C)c2ccc(OCC(=O)Nc3nc(-c4cc(OC)ccc4OC)cs3)cc2)cc1	PNC inhibitor inconclusive
Cc1c(CN(C)C)c2c(n1Cc1ccccc1)C(=O)c1ccc(Br)cc1-2	ALDH1A1 block 10µM, NPSR antag inconclusive

Screening data (PubChem)
